Reference: PubChem BioAssay (EPA / NIEHS)
“And” between values parts separate entries of the source, which are not always exact repeats. Equal entries are not always repeated. Where a structure was tested more than once in an assay, its records may differ in their call. The source made the active and inactive calls. Rule for the calls: active = hit-call score of the fitted dose curve at least 0.9, where 1 is the maximum; inactive = score below 0.9.

Test: ATG_TA_CIS: Attagene CIS-FACTORIAL HepG2 Assay for human TA Basal Promoter (AID 2282964)
Settings: HepG2 Attagene CIS-factorial TA basal promoter reporter; actives raise or lower the signal
Summary of the method: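 Read-out: fluorescent reporter-transcript fragments resolved by capillary electrophoresis after RT-PCR and HpaI digestion. Source: HepG2 cells carrying transiently transfected multi-reporter cis constructs, treated 24 h. Endpoint fitted bidirectionally relative to DMSO.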

Row | SMILES | outcome | AC50
1 | ClC1=C(Cl)[C@]2(Cl)[C@@H]3[C@@H](Cl)[C@H]4O[C@H]4[C@@H]3C1(Cl)C2(Cl)Cl | inactive | 
2 | CCC(=O)O[C@H]1CC[C@H]2[C@@H]3CCC4=CC(=O)CC[C@]4(C)[C@H]3CC[C@]12C | inactive | 100 µM (active) and 129 µM (active)
3 | Cc1cccc(C)c1N | inactive | 
4 | O=C(O)C(F)(F)C(F)(F)C(F)(F)C(F)(F)C(F)(F)F | inactive | 
5 | CCOC(=O)C(O)(c1ccc(Cl)cc1)c1ccc(Cl)cc1 | inactive | 
6 | Cc1ccccc1[N+](=O)[O-] | inactive | 
7 | Sc1ccccc1 | inactive | 
8 | O=C(N[C@H]1CN2CCC1CC2)c1cc2ccoc2cn1 | inactive | 
9 | OCC(O)CO | inactive | 
10 | CCCN(CCC)N=O | inactive | 
11 | CCC(C)(CC)c1cc(NC(=O)c2c(OC)cccc2OC)on1 | inactive | 
12 | Clc1ccc(C(c2ccccc2Cl)C(Cl)(Cl)Cl)cc1 (centres undefined) | inactive | 45.3 µM (active)
13 | N#Cc1ccc(N(CC(N)=O)CC(F)(F)F)cc1C(F)(F)F | inactive | 
14 | O=S(=O)(O)C(F)(F)C(F)(F)C(F)(F)C(F)(F)C(F)(F)C(F)(F)F | inactive | 
15 | CCNc1nc(NC(C)C)nc(SC)n1 | inactive | 
16 | CCSC(=O)N(CC)C1CCCCC1 | inactive | 
17 | Cc1cc2c3c(c1)C(c1ccccc1)=N[C@@H](NC(=O)c1ccncc1)C(=O)N3CC2 |  | 100 µM (active)
18 | O=C(O)C(F)(F)C(F)(F)C(F)(F)C(F)(F)C(F)(F)C(F)(F)C(F)(F)C(F)(F)C(F)(F)F | inactive | 
19 | ClC(Cl)=C(c1ccc(Cl)cc1)c1ccc(Cl)cc1 | inactive | 
20 | Cc1ccccc1O | inactive | 
21 | CC#Cc1cc(C)nc(Nc2ccccc2)n1 |  | 100 µM (active)
22 | CCC(C)c1cc([N+](=O)[O-])cc([N+](=O)[O-])c1O (centres undefined) | inactive | 
23 | ClC1=C(Cl)[C@]2(Cl)[C@@H]3[C@H]4C[C@H]([C@@H]5O[C@H]45)[C@@H]3[C@@]1(Cl)C2(Cl)Cl | inactive | 

Test: ATG_TCF_b_cat_CIS: Attagene CIS-FACTORIAL HepG2 Assay for human T-Cell-Factor with beta-catenin (TCF/b-cat) (AID 2282965)
Settings: HepG2 TCF/beta-catenin cis-reporter transcription, actives raise or lower the signal
Summary of the method: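 In this cis-format system, transfected HepG2 cells report endogenous transcription factor activity. Readout after 24 h exposure is reporter transcript abundance from RT-PCR and capillary electrophoresis, analysed for gain or loss of signal versus DMSO.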

Row | SMILES | AC50 | outcome
24 | Oc1ccc(C(c2ccc(O)cc2)(C(F)(F)F)C(F)(F)F)cc1 | 11.1 µM (active) and 8.78 µM (active) | inactive
25 | Cc1cc(-c2ccc(N)c(C)c2)ccc1N |  | inactive
26 | CCCCCCCCCc1ccc(O)cc1 | 100 µM (active) | inactive
27 | CC(C)(c1ccccc1)c1ccc(O)cc1 | 39.9 µM (active) and 54.5 µM (active) | inactive
28 | ClC1=C(Cl)[C@]2(Cl)[C@@H]3[C@@H](Cl)[C@H]4O[C@H]4[C@@H]3C1(Cl)C2(Cl)Cl |  | inactive
29 | CCC(=O)O[C@H]1CC[C@H]2[C@@H]3CCC4=CC(=O)CC[C@]4(C)[C@H]3CC[C@]12C | 100 µM (active) and 92.5 µM (active) | inactive
30 | NS(=O)(=O)C(F)(F)C(F)(F)C(F)(F)C(F)(F)C(F)(F)C(F)(F)C(F)(F)C(F)(F)F | 150 µM (active) | inactive
31 | Cc1cccc(C)c1N |  | inactive
32 | O=C(O)C(F)(F)C(F)(F)C(F)(F)C(F)(F)C(F)(F)F |  | inactive
33 | CCOC(=O)C(O)(c1ccc(Cl)cc1)c1ccc(Cl)cc1 |  | inactive
34 | Cc1ccccc1[N+](=O)[O-] |  | inactive
35 | CC(C)(O)C(=O)Nc1ccc([N+](=O)[O-])c(C(F)(F)F)c1 |  | inactive
36 | Sc1ccccc1 |  | inactive
37 | O=C(N[C@H]1CN2CCC1CC2)c1cc2ccoc2cn1 |  | inactive
38 | OCC(O)CO |  | inactive
39 | CCCN(CCC)N=O |  | inactive
40 | CCC(C)(CC)c1cc(NC(=O)c2c(OC)cccc2OC)on1 |  | inactive

Row | SMILES | AC50 | outcome
41 | Clc1ccc(C(c2ccccc2Cl)C(Cl)(Cl)Cl)cc1 (centres undefined) |  | inactive
42 | N#Cc1ccc(N(CC(N)=O)CC(F)(F)F)cc1C(F)(F)F |  | inactive
43 | O=S(=O)(O)C(F)(F)C(F)(F)C(F)(F)C(F)(F)C(F)(F)C(F)(F)F |  | inactive
44 | CCNc1nc(NC(C)C)nc(SC)n1 |  | inactive
45 | O=C(O)C(F)(F)C(F)(F)C(F)(F)C(F)(F)C(F)(F)C(F)(F)C(F)(F)C(F)(F)F | 33.4 µM (active) and 150 µM (active) and 50 µM (active) | 
46 | CCSC(=O)N(CC)C1CCCCC1 |  | inactive
47 | Cc1cc2c3c(c1)C(c1ccccc1)=N[C@@H](NC(=O)c1ccncc1)C(=O)N3CC2 | 35.8 µM (active) | 
48 | O=C(O)C(F)(F)C(F)(F)C(F)(F)C(F)(F)C(F)(F)C(F)(F)C(F)(F)C(F)(F)C(F)(F)F | 45 µM (active) and 35.7 µM (active) and 14.7 µM (active) | 
49 | CCC(C)(c1ccc(O)cc1)c1ccc(O)cc1 | 39.7 µM (active) and 49.7 µM (active) and 47.8 µM (active) | inactive
50 | ClC(Cl)=C(c1ccc(Cl)cc1)c1ccc(Cl)cc1 |  | inactive
51 | Cc1ccccc1O |  | inactive
52 | C[C@]12CCC(=O)C=C1CC[C@@H]1[C@@H]2CC[C@]2(C)C(=O)CC[C@@H]12 |  | inactive
53 | CN(C)CCO |  | inactive
54 | CC#Cc1cc(C)nc(Nc2ccccc2)n1 | 41.8 µM (active) | 
55 | CCC(C)c1cc([N+](=O)[O-])cc([N+](=O)[O-])c1O (centres undefined) |  | inactive
56 | ClC1=C(Cl)[C@]2(Cl)[C@@H]3[C@H]4C[C@H]([C@@H]5O[C@H]45)[C@@H]3[C@@]1(Cl)C2(Cl)Cl | 4.74 µM (active) | 
